Source: PubChem BioAssay (NCATS)
Inconclusive results are not listed. Active and inactive are the calls of the source. Unless noted, calls come from the whole dose curve; as a rule, active = well fitted curve in the direction sought with a large enough effect; inconclusive = small, poorly fitted or top-dose-only effect, or another doubt; inactive = no such curve, though single readings can be large; an effect the other way counts as inactive or inconclusive.

Assays:
[1] = AP1 Signaling Pathway (AID 357; active = well fitted curve in either direction with a large enough effect, not every such curve was filed as active;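 note: ME-180 reporter cells stimulated with EGF at its EC50 level; % is set by controls: 0 for no effect and ±100 for the full control effect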); settings: ME-180 AP-1-bla reporter, EGF-induced, beta-lactamase ratio, 5 h; at 38 µM (top of the series)
Summary of the method: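 Cells are seeded overnight, exposed to compound titrations and an EC50 level of EGF for 5 hours at 37 °C, then loaded with CCF4 dye for 2.5 hours. Beta-lactamase activity under the AP-1 element is read as a blue/green ratio.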

[2] = target: Cytochrome P450 1A2 (Homo sapiens) (UniProt P05177); experiment: p450-cyp1a2 (AID 410; calls by dose curve; note: potency is the fitted concentration of half-maximal effect); settings: recombinant CYP1A2, luciferin-ME demethylation, luminescence; series mostly up to 57 µM
Summary of the method: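 Human CYP1A2 (20nM) demethylated Luciferin-ME at its Km (100uM) in 100mM KPO4. After 10 min compound preincubation, NADPH regeneration ran the reaction 60 min at room temperature. Luciferin was read by luminescence, normalized to 57 uM furafylline.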

[3] = NFAT Signaling Pathway (AID 444; active = well fitted curve in either direction with a large enough effect, not every such curve was filed as active;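 note: carbachol stimulus at about its EC50 of 1 µM final; % is set by controls: 0 for no effect and ±100 for the full control effect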); settings: Jurkat NFAT-bla M1, carbachol, beta-lactamase ratio, 5 h; at 38 µM (top of the series)
Summary of the method: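 Jurkat cells with NFAT-driven β-lactamase reporter and co-expressed M1 receptor, stimulated with carbachol (final 1 uM, ~EC50), compound titration, 5 h at 37 °C. CCF4 loaded 1 h at RT; 460/530 nm ratio gave %activity and AC50.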

[4] = Stat Signaling Pathway (AID 446; active = well fitted curve in either direction with a large enough effect, not every such curve was filed as active;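 note: ME-180 cervical cancer cells given 40 pM IL-6 alongside compound; SIE-controlled beta-lactamase reporter measured as 460/530 nm FRET emission ratio; % is set by controls: 0 for no effect and ±100 for the full control effect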); settings: ME-180 SIE beta-lactamase reporter, IL-6 stimulated, 5 h; at 38 µM (top of the series)
Summary of the method: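 Screening format detects activators and inhibitors alike: ME-180 SIE-bla cells stimulated at 40 pM IL-6 for 5 hrs with compound, then dual-emission beta-lactamase read at 405 nm excitation.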

[5] = target: Glucocorticoid receptor (Homo sapiens) (UniProt P04150); experiment: GR-GFP Redistribution (AID 450;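 active = compounds whose dose series gives a full or clear partial fitted curve of increased nuclear translocation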; note: potency is the fitted concentration of half-maximal effect); settings: U2OS GR-GFP nuclear translocation, laser cytometry, 2 h
[6] = target: Glucocorticoid receptor (Homo sapiens) (UniProt P04150); experiment: GR-EFC Redistribution (AID 451; calls by dose curve; note: potency is the fitted concentration of half-maximal effect); settings: CHO-K1 GR-EFC translocation, beta-gal luminescence, 2 h
Summary of the method: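 CHO-K1 cells expressing nuclear EA and GR-ED fragments of b-gal; compounds titrated up to 46 uM final, 2 h at 37 C. GR nuclear translocation read as complemented b-gal luminescence after 1 h RT detection.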

[7] = target: Mitogen-activated protein kinase 10 (Mus musculus) (UniProt Q61831); experiment: JNK3 AlphaScreen Assay (AID 530; active = well fitted curve in either direction with a large enough effect, not every such curve was filed as active;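 note: kinase came from lysate of stimulated human HepG2 cells; signal reports phosphorylation of biotinylated GST-cJun 1-79 at Ser73 with 10 µM ATP; % is set by controls: 0 for no effect and ±100 for the full control effect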); settings: JNK3 lysate, c-Jun phosphorylation; series mostly up to 57.1 µM
Summary of the method: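 qHTS format: compounds tested as titrations against IL-1beta/TNF-alpha-activated HepG2 lysate JNK3 with biotin-GST-cJun substrate and 10 uM ATP at room temperature. Loss of anti-phospho-cJun AlphaScreen signal indicates inhibition.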

[8] = target: 3',5'-cyclic-AMP phosphodiesterase 4B (Homo sapiens) (UniProt Q07343); experiment: qHTS Assay for Inhibitors of PDE-IV (AID 607; active = well fitted activation curve with a large enough effect in the main read-out, with a control signal flat, not every such curve was filed as active; note: % of control where 0% means no effect); settings: HEK293 ACTOne CNG channel cells, membrane potential fluorescence; series mostly up to 22.9 µM
Summary of the method: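 The readout is membrane depolarisation from a cAMP-sensing CNG channel, detected with a potential dye at ex 535/em 590. Cells were HEK293-derived (endogenous PDE-IV) at 1000 cells/well, titrated up to 22.9 uM final.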

[9] = target: Guanine nucleotide-binding protein G(i) subunit alpha-1 (Homo sapiens) (UniProt P63096); experiment: qHTS Assay for Inhibitors of RGS12 GoLoco Motif Activity (Green Fluorophore) (AID 879); settings: Galphai1/FITC-RGS12 GoLoco peptide, fluorescence polarization; series mostly up to 57.1 µM;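 note: 0% = labeled peptide with Gαi1 and full inhibition = labeled peptide alone without protein; negative values mean loss of peptide binding seen as reduced polarization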
Summary of the method: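 Fluorescence polarization assay: 50 nM Gαi1 with 10 nM FITC-labeled RGS12 GoLoco peptide in 10 mM Tris pH 7.5, 150 mM NaCl, 0.1 mM GDP, 0.05% NP40, 10 min at room temperature with compound.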

[10] = target: Pyruvate kinase (Leishmania mexicana) (UniProt Q27686); experiment: qHTS Validation Assay for Inhibitors of Leishmania Mexicana Pyruvate Kinase (AID 945);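 note: 0% = DMSO only neutral control wells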; settings: purified L. mexicana pyruvate kinase, enzyme activity, E451W mutant enzyme; series mostly up to 57.5 µM
Summary of the method: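 Read-out: luminescence from PKLight stop/detection reagent, data normalized to DMSO. Reaction: 0.2 nM E451W LmPYK, 0.5 mM PEP, 0.1 mM ADP, pH 7.2, 1 h room temperature.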

[11] = target: Pyruvate kinase PKM (Homo sapiens) (UniProt P14618); experiment: qHTS Assay for Activators of Human Muscle Pyruvate Kinase (AID 954; active = well fitted curve in the direction sought with a large enough effect, not every such curve was filed as active;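 note: 0% = uninhibited enzyme and -100% = no enzyme or full thiadiazolimine inhibition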); settings: purified human muscle pyruvate kinase, luciferase-coupled luminescence, 1 h; series mostly up to 57.5 µM
Summary of the method: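 Reaction: 0.1 nM purified PKM2 with 0.5 mM phosphoenolpyruvate and 0.1 mM ADP, room temperature, 1 h. Readout: luciferase-based ATP luminescence after stop reagent. Activators judged against a 0.3 nM enzyme column.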

[12] = target: Alpha-galactosidase A (Homo sapiens) (UniProt P06280); experiment: Counterscreen for Glucocerebrosidase Inhibitors: qHTS Assay for Human alpha-Galactosidase at pH 4.5 (AID 992); settings: purified enzyme, fluorogenic substrate; series mostly up to 76.9 µM; note: 0% is about no effect
Summary of the method: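 Concentration-response curves (0.7 nM to 77 uM final) were modeled with the Hill equation to give AC50. Reactions: 2 nM enzyme, 80 uM fluorogenic alpha-galactoside, pH 4.5 citric acid buffer, 20 min, room temperature.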

[13] = target: alpha-glucosidase (Oryza sativa, rice) (UniProt Q653V4); experiment: Counterscreen for Glucocerebrosidase Inhibitors: qHTS Assay for Rice alpha-Glucosidase at pH 5.0 (AID 997); settings: rice alpha-glucosidase enzyme activity; series mostly up to 76.9 µM;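 note: 0% = full activity with enzyme and -100% = basal without enzyme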
Summary of the method: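 Rice alpha-glucosidase (4 nM final) with 400 uM 4-methylumbelliferyl-alpha-D-glucopyranoside in citrate buffer pH 5.0, 20 min at room temperature, stopped at pH 10; fluorescence 365/440 nm, compounds 0.7 nM–77 uM, AC50 from Hill fits.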

[14] = target: DNA dC->dU-editing enzyme APOBEC-3G (Homo sapiens) (UniProt Q9HC16); experiment: qHTS for inhibitors of Vif-A3G interactions: Validation (AID 588379); settings: Vif-A3G protein interaction assay; series mostly up to 46.1 µM; note: 0% is about no effect
Summary of the method: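 HeLa cells stably expressing Vif and A3G-eYFP, 700 cells/well, incubated overnight at 37 deg C, then exposed to compound overnight at 37 deg C. Inhibition of Vif-mediated degradation read as increased yellow fluorescence (Ex 488/Em 500-530) by laser-scanning cytometry.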

[15] = tested on: Zika virus NS2B-NS3 protease; experiment: Primary screen GU AMC qHTS for Zika virus inhibitors (AID 1347154); settings: Zika NS2B-NS3 unlinked protease, AMC fluorogenic substrate; series mostly up to 54.1 µM;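 note: 0% = no-inhibitor control and -100% = no-enzyme control; nearly all actives have a fitted effect of over 70% in size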
Summary of the method: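 Unlinked Zika NS2B hydrophilic domain–NS3 protease complex at 25 nM in 10 mM Tris-HCl pH 8.0, 0.01% Tween 20, with an AMC peptide substrate. Fluorescence change (340/450 nm) over 15 min at room temperature, normalized to controls, fitted to 4-parameter Hill.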

[16] = Primary qHTS for small molecule stabilizers of the endoplasmic reticulum resident proteome: Secreted ER Calcium Modulated Protein (SERCaMP) assay (AID 1508630); settings: SH-SY5Y GLuc-SERCaMP (Gaussia luciferase released on ER calcium loss) secretion, thapsigargin, luminescence; series mostly up to 38.4 µM; note: % is set by controls: 0 for no effect and ±100 for the full control effect
Summary of the method: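 GLuc-SERCaMP-expressing SH-SY5Y cells, pretreated 16 h with compound, are challenged with thapsigargin to empty ER calcium stores; after 4 h, coelenterazine is added directly to the medium and luminescence is imaged.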

[17] = target: Cytochrome P450 3A4 (Homo sapiens) (UniProt P08684); experiment: qHTS Assay for Activators of Cytochrome P450 3A4 (AID 885); settings: recombinant CYP3A4, Luciferin-PPXE luminescence, 60 min; series mostly up to 57.1 µM; note: nearly all actives have a fitted effect of over 65% in size
Summary of the method: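 Steps: enzyme/substrate mix dispensed; compound added, 10 min RT; NADPH regeneration solution added, 60 min RT; luciferin detection buffer stops reaction; 20 min later luminescence measured.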

[18] = target: Cytochrome P450 2C19 (Homo sapiens) (UniProt P33261); experiment: qHTS Assay for Inhibitors and Substrates of Cytochrome P450 2C19 (AID 899); settings: recombinant CYP2C19, luciferin-H EGE luminescence; series mostly up to 57.1 µM; note: potency is the fitted concentration of half-maximal effect; nearly all actives have a fitted effect of over 60% in size
Summary of the method: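 Luminescent read-out of luciferin formed from Luciferin-H EGE (10uM, equal to KM). Enzyme 5nM in 50mM KPO4; compound added, 10 min at 37C, then NADPH regenerating system for 60 min at 37C. Full inhibition defined by 57uM ketoconazole.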

[19] = qHTS Assay for Lipid Storage Modulators (AID 1519; calls by dose curve); settings: Drosophila S3 cells, BODIPY lipid droplet/cell ratio, laser cytometry, cells loaded with oleic acid; for activity change, negative = inhibition: at 57.5 µM (top of the series)
Summary of the method: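 Cells seeded at 5,000 per well were treated with compounds over a concentration series and loaded with oleic acid (400 uM, as added). Lipid droplet fluorescence (488 nm excitation, 500-530 nm channel) was read by laser-scanning cytometry and normalized to 20 uM Triacsin C.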

[20] = target: Ubiquitin carboxyl-terminal hydrolase 1 (Homo sapiens) (UniProt O94782); experiment: Inhibitors of USP1/UAF1: Pilot qHTS (AID 504865); settings: purified USP1/UAF1, Ub-rhodamine cleavage fluorescence; series mostly up to 114 µM;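 note: rhodamine fluorescence freed from ubiquitin-rhodamine substrate followed over time; top concentration of the series differs between compounds; % is set by controls: 0 for no effect and ±100 for the full control effect; nearly all actives have a fitted effect of over 35% in size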
Summary of the method: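 Deubiquitinase activity followed as kinetic rhodamine fluorescence release from 150 nM Ub-Rho. 1 nM USP1/UAF1 with compound, after 15 min room-temperature preincubation, in HEPES pH 7.8 buffer containing TCEP, EDTA, BSA and Tween-20.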

[21] = measured here: cell count channel max response
[22] = measured here: lipid channel max response

Cytochrome P450 1A2 (Homo sapiens), sequence (P05177 whole entry, looked up): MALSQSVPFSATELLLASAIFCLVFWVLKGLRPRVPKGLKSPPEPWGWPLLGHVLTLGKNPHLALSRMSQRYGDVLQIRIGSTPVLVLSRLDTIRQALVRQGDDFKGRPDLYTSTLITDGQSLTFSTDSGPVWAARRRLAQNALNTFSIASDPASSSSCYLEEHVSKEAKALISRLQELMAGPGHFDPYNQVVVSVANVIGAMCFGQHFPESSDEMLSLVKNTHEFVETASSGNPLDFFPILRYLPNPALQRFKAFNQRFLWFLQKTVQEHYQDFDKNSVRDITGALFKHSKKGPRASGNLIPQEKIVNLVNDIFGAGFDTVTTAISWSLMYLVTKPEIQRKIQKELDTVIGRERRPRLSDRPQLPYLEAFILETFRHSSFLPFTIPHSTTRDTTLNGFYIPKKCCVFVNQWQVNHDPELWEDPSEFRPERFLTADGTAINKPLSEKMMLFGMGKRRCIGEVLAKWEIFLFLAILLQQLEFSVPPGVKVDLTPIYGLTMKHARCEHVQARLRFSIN
DNA dC->dU-editing enzyme APOBEC-3G (Homo sapiens), sequence (Q9HC16 whole entry, looked up): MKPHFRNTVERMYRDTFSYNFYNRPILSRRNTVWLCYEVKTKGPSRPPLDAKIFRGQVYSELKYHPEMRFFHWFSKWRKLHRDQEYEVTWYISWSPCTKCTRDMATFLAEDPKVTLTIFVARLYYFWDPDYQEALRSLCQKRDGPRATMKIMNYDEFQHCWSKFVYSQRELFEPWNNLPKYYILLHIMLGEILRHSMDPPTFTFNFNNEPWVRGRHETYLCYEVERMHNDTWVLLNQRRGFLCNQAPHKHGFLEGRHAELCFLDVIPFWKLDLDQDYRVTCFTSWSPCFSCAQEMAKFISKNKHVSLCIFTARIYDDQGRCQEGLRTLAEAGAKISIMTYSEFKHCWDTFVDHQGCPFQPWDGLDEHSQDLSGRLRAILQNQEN
Glucocorticoid receptor (Homo sapiens), sequence (P04150 whole entry, looked up, the tested form may be a part): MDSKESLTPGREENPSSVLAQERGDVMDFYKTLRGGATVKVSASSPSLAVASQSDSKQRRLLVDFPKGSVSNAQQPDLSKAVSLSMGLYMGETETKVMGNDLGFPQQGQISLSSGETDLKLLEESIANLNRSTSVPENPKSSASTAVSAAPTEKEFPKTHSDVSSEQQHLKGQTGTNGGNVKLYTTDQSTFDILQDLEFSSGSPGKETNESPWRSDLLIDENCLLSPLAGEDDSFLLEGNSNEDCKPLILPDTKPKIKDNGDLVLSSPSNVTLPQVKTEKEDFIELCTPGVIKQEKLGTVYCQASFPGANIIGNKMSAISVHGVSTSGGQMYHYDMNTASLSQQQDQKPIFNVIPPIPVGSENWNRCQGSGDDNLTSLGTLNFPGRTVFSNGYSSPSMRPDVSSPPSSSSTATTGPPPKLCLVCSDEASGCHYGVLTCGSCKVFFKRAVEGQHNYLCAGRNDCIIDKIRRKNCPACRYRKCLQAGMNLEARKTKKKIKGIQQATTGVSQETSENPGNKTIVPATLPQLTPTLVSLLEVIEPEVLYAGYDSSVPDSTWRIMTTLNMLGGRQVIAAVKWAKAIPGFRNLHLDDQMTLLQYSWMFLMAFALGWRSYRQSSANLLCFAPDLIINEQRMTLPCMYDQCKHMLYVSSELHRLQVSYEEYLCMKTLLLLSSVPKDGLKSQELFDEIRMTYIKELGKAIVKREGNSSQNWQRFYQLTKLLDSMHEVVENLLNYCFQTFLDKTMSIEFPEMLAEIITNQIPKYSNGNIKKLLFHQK
Ubiquitin carboxyl-terminal hydrolase 1 (Homo sapiens), sequence (O94782 whole entry, looked up): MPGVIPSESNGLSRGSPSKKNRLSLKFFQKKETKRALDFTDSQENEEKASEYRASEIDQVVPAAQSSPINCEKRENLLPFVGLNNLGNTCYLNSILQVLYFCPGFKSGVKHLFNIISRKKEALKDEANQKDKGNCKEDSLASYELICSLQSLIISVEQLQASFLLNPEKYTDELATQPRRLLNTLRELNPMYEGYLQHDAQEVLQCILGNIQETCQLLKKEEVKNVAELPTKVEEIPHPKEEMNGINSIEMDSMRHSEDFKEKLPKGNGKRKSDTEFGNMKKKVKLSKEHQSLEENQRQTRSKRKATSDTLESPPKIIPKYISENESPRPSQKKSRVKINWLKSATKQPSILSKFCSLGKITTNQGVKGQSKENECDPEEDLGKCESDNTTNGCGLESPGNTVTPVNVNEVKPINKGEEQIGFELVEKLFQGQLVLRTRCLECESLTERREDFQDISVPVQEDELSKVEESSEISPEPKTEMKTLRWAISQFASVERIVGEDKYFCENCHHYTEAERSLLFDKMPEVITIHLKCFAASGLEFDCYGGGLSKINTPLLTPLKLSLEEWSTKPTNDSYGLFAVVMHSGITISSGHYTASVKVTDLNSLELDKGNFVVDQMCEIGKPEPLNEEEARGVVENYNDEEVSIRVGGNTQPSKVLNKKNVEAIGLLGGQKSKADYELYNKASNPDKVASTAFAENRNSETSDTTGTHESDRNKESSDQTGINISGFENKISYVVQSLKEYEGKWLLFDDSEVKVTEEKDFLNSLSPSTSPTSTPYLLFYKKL
Cytochrome P450 3A4 (Homo sapiens), sequence (P08684 whole entry, looked up): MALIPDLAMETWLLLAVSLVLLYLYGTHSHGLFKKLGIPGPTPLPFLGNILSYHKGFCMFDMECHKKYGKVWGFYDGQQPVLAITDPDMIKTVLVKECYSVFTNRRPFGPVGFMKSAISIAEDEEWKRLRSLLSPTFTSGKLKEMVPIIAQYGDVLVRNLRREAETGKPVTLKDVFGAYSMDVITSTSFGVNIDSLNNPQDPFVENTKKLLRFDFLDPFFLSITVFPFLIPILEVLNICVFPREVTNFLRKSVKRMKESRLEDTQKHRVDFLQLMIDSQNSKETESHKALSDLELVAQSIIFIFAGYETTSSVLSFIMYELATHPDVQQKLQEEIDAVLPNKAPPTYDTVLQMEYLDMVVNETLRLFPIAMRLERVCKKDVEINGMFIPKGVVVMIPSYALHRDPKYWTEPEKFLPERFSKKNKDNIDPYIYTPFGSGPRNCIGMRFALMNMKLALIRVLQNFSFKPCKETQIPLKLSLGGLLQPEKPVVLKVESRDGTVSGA
Pyruvate kinase (Leishmania mexicana), sequence (Q27686 2-499 E452W): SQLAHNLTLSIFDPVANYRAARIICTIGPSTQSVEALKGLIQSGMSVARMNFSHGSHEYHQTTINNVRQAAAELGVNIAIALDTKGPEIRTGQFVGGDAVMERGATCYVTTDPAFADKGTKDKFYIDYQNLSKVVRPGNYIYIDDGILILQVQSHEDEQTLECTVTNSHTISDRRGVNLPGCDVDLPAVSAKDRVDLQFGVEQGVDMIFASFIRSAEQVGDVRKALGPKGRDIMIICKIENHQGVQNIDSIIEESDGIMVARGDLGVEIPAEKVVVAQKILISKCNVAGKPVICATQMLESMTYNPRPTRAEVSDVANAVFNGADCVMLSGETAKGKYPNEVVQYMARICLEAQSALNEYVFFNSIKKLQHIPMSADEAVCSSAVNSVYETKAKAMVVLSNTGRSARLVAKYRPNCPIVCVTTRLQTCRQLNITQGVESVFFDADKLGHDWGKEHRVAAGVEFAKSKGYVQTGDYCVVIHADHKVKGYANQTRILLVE
Pyruvate kinase PKM (Homo sapiens), sequence (P14618 whole entry, looked up): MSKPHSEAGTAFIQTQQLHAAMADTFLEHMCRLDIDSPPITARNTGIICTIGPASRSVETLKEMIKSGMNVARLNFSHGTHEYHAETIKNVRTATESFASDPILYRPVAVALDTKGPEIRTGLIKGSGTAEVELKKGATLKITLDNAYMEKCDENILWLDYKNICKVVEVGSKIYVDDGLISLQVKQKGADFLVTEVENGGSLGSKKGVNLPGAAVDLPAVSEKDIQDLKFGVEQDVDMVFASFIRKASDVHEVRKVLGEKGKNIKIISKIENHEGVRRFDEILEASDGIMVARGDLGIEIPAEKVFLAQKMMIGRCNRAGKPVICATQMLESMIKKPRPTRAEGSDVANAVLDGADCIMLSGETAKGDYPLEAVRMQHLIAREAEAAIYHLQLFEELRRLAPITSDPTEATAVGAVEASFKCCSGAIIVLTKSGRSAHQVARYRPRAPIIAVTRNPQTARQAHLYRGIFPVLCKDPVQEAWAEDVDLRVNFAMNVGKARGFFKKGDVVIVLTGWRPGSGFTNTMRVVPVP
Alpha-galactosidase A (Homo sapiens), sequence (P06280 whole entry, looked up): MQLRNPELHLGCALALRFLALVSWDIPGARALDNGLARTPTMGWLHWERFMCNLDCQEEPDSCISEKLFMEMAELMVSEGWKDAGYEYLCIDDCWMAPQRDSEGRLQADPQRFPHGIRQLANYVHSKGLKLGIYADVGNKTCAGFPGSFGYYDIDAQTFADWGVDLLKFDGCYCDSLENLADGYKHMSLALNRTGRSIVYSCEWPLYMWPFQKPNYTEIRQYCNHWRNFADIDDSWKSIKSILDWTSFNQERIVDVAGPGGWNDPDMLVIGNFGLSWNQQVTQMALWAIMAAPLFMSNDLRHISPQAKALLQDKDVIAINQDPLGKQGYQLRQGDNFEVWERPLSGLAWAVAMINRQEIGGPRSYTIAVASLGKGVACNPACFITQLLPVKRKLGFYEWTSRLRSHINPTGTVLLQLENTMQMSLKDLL
Guanine nucleotide-binding protein G(i) subunit alpha-1 (Homo sapiens), sequence (P63096 whole entry, looked up): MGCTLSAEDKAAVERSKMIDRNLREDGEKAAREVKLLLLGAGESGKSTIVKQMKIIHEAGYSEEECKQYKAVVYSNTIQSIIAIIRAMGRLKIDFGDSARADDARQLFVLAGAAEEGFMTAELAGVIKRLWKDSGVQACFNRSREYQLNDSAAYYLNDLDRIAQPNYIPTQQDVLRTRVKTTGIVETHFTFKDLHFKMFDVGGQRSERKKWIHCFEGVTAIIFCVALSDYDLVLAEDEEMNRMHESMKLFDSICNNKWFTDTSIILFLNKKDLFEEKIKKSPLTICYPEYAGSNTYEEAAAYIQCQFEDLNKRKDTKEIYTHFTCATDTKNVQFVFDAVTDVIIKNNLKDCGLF

CCn1ccnc1C[C@@H]1COc2ccccc2O1
inactive: activity change, negative = inhibition [1] -10% | activity change, negative = inhibition [3] -4.02% | activity, negative = inhibition [4] -3.71% | Potency [5] > 46 µM | Potency [6] > 46 µM | Potency [7] | Potency [8] | outcome [9] | Potency [10] | outcome [11] | outcome [12] | outcome [13] | Potency [14] | Potency [15] | Potency [16]
active: Potency [2] 15.8 µM

CC/C=C\C/C=C\C/C=C\C/C=C\C/C=C\CCCCCC(=O)O
inactive: activity change, negative = inhibition [15] -1.57% [at 6.83 µM] | activity change, negative = inhibition [16] -17.3% [at 3.88 µM]

COC(=O)C1=C(C)NC(C)=C([N+](=O)[O-])[C@@H]1c1ccccc1C(F)(F)F
inactive: Potency [6] > 46 µM | Potency [17] | Potency [14] | Potency [15] | Potency [16]
active: Potency [2] 39.8 µM | Potency [18] 126 nM

CC(C)[C@H](CO)Nc1nc(Nc2cc(N)cc(Cl)c2)c2ncn(C(C)C)c2n1
active: Potency [2] 0.501 µM
inactive: Potency [5] > 46 µM | Potency [6] > 46 µM | Potency [7] | Potency [14] | Potency [15] | Potency [16]

CC(C)=CCC/C(C)=C/CC/C(C)=C/CC/C(C)=C/CO
21.5%: max response [19, 22]
9.56%: max response [19, 21]
inactive: activity change, negative = inhibition [19] 7.37% | Potency [20] | Potency [15] | Potency [16]

NC(N)=NCCC[C@@H](N)C(=O)O
-17.8%: max response [19, 21]
-21.4%: max response [19, 22]
inactive: activity change, negative = inhibition [19] -2.14% | Potency [20] | Potency [14] | Potency [15] | Potency [16]

CC[C@H](C)C(=O)O[C@H]1CCC=C2C=C[C@H](C)[C@H](CC[C@@H]3C[C@H](O)CC(=O)O3)[C@H]21
active: Potency [2] 31.6 µM
inactive: Potency [5] > 46 µM | Potency [6] > 46 µM | Potency [7] | outcome [9] | Potency [17] | Potency [10] | outcome [11] | outcome [12] | outcome [13] | Potency [14] | Potency [15] | Potency [16]
